Bioassay records as filed in PubChem.
Compounds with a hit are over-represented: about 1.5% of the library has one in this group of screens.
PI5P4Ka inh: blocks human PI5P4K alpha kinase activity; 330,000 compounds, 1.2% hits; max response, %; PI5P4Kalpha enzyme, ADP-Glo luminescence, 60 min; hits give low values; P48426; active = max response of -50% or lower; inconclusive = between -30% and -50%; inactive = -30% or higher; also: value at the top dose of about 77 µM; % is scaled to controls: 0 for no effect and ±100 for the full control effect
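ADP-Glo luminescence end-point read after a 60 min room-temperature kinase reaction of PI5P4Kalpha plus substrate, initiated with ATP at 5 microM final. Buffer: 0.038 M HEPES pH 7.4, EGTA, 0.1% CHAPS, 5% DMSO.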
APE1 inh: inhibitors of human APE1 endonuclease; P27695; recombinant APE1, TAMRA/BHQ-2 abasic DNA cleavage fluorescence; 350,000 compounds, 0.35% hits; Potency, µM (top dose mostly 65.8 µM), for inactives: top-dose activity change, negative = inhibition, usual class: inhibitors;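 also: potency is read from the fitted curve at half-maximal effect; plate controls were vehicle for no effect and reference inhibitor for full effect; nearly all actives have a fitted effect of over 55% in size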
Target sequence (P27695 whole entry, looked up): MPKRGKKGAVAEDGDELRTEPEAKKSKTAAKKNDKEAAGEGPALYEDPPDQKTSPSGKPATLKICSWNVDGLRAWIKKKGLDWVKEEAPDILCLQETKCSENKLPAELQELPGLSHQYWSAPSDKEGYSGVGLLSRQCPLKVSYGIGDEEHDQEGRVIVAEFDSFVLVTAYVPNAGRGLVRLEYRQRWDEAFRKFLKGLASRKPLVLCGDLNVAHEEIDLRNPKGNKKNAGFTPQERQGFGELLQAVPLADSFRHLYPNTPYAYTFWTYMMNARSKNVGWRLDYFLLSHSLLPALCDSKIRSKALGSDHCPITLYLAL
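APE1 at 0.75 nM preincubated 15 min at room temperature with compound. Reaction then started with 50 nM double-stranded THF-abasic substrate labelled with TAMRA/BHQ-2, and 525/598 nm fluorescence read kinetically. Activity taken as third-minus-first read difference, normalized to DMSO and NSC13755 controls.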
WRN helicase inh-1: WRN helicase (human) inhibition | Q14191 | WRN helicase unwinding, fluorescent forked duplex, kinetic | Potency, µM (highest dose often 114 µM), without a hit: at the highest dose activity change, negative = inhibition, most hits filed as inhibitors | 360,000 compounds, 0.46% hits | AID 651768; also: potency is read from the fitted curve at half-maximal effect; % is scaled to controls: 0 for no effect and ±100 for the full control effect; nearly all actives have a fitted effect of over 55% in size
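Primary qHTS, 1536-well format. 20 nM WRN + compound, 15 min RT; start with 100 nM forked fluorophore/quencher duplex, 2 mM ATP (final); kinetic read ex 525/em 598 nm.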
BLM helicase inh-1: Bloom syndrome helicase (human) inhibition. P54132. recombinant BLM DNA unwinding, fluorescence dequenching. Potency, µM (doses to about 56.1 µM), for the others: top-dose activity change, negative = inhibition, hits mostly inhibitors. 350,000 compounds, 0.2% hits;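 also: potency is read from the fitted curve at half-maximal effect; plate controls were vehicle for no effect and no enzyme for full effect; nearly all actives have a fitted effect of over 35% in size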
FEN1 inh-1: inhibitors of human flap endonuclease 1 | P39748 | Recombinant FEN1 flap cleavage, fluorescence, 15 min | Potency, µM (highest dose often 114 µM), inactives show at the highest dose activity change, negative = inhibition, most hits filed as inhibitors | 390,000 compounds, 0.35% hits | AID 588795; also: potency is read from the fitted curve at half-maximal effect; % is scaled to controls: 0 for no effect and ±100 for the full control effect; nearly all actives have a fitted effect of over 65% in size
Target sequence (P39748 whole entry, looked up): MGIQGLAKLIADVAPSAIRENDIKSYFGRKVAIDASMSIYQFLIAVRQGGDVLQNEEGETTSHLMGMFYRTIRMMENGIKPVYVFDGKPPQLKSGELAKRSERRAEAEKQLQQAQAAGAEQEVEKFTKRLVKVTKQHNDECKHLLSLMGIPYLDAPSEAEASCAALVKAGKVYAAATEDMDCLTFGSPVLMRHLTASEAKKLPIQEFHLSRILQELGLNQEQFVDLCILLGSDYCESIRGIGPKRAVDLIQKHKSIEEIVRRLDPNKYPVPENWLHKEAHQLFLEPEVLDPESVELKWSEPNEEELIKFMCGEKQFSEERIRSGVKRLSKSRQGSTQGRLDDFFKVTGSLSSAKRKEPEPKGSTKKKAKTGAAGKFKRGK
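With each library titrated from low to high concentration, compounds met 10 nM FEN1 for 15 min at room temperature before 50 nM substrate was added; readings at 0 and 15 min fed four-parameter Hill curve fits.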
RECQ1 helicase: blocks DNA unwinding by human RECQ1; Potency, µM (doses to about 57.3 µM), for the others: top-dose activity, negative = inhibition, usual class: inhibitors; AID 2549; 240,000 compounds, 0.54% hits; RECQ1 DNA unwinding, red fluorescence kinetic read; P46063;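 also: potency is read from the fitted curve at half-maximal effect; plate controls were vehicle for no effect and no enzyme for full effect; nearly all actives have a fitted effect of over 30% in size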
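50 nM RECQ1T1 preincubated 15 min with compound in Tris pH 8.0 buffer with MgCl2, DTT, Tween-20 and 2.5 ug/ml poly(dI-dC); started with 200 nM TAMRA/BHQ-2 forked duplex and 2 mM ATP. Unwinding read as fluorescence (525/598 nm), two reads 2 h apart.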
FEN1 inh-2: confirmation of human FEN1 inhibitors; shares compounds with FEN1 inh-1; 880 compounds, 79% hits; Potency, µM, hits mostly inhibitors; FEN1 flap cleavage, TAMRA/BHQ2 fluorogenic DNA substrate; also: potency is read from the fitted curve at half-maximal effect; nearly all actives have a fitted effect of over 60% in size
WRN helicase inh-2: confirmation of human WRN helicase inhibitors | shares compounds with WRN helicase inh-1 | WRN helicase DNA unwinding, fluorescence kinetic | Potency, µM (doses to about 57.1 µM), for the others: at the top dose activity, negative = inhibition, most hits filed as inhibitors | 610 compounds, 63% hits; also: potency is read from the fitted curve at half-maximal effect; nearly all actives have a fitted effect of over 65% in size
TO DNA binding: counter-screen for WRN helicase inhibitors: DNA binding; shares compounds with WRN helicase inh-1; thiazole orange DNA binding displacement, fluorescence; Potency, µM (series often up to 57.1 µM), without a hit: at the top dose activity change, negative = inhibition, most hits filed as inhibitors; 610 compounds, 10% hits; AID 720499;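 also: drop in dye fluorescence marks compound binding to DNA; potency is read from the fitted curve at half-maximal effect; % is scaled to controls: 0 for no effect and ±100 for the full control effect; nearly all actives have a fitted effect of over 60% in size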
BLM helicase inh-2: counter-screen for WRN helicase inhibitors: human BLM helicase inhibition; Potency, µM (highest dose often 57.1 µM), inactives show at the top dose activity change, negative = inhibition, usual class: inhibitors; 610 compounds, 60% hits; AID 720503; Recombinant BLM helicase DNA unwinding, red fluorescence; shares compounds with WRN helicase inh-1; also: potency is read from the fitted curve at half-maximal effect; nearly all actives have a fitted effect of over 60% in size
* hit, by the source's call; i = inactive; ? = inconclusive; . = no result shown; ! = not confirmed by another sample; [ ] = dose if it differs, or a comment. Unless noted, calls follow the shape of the dose curve; as a rule, active = well fitted curve in the direction sought with a large enough effect; inconclusive = small, poorly fitted or top-dose-only effect, or another doubt; inactive = no such curve, though single readings can be large; an effect the other way counts as inactive or inconclusive.

SMILES	PI5P4Ka inh	APE1 inh	WRN helicase inh-1	BLM helicase inh-1	FEN1 inh-1	RECQ1 helicase	FEN1 inh-2	WRN helicase inh-2	TO DNA binding	BLM helicase inh-2
CCN(CC)CCCNc1ccc2ncn3c4ccc(O)cc4c(=O)c1c23	-24	.	25µM*	.	10µM*	.	8.5*	22µM*	i	-62%
C=CCn1c(=O)[nH]c(=O)c2c(N)c(C(=O)c3ccc(OC)cc3)sc21	?	.	-8%	.	8%	.	.	.	.	.
CCOc1ccc(Nc2c3ccccc3nc3ccccc23)cc1	4	-7%	?	-4%	45µM*	-27%	43*	.	.	.
Cc1ccc2c(=O)cc(C(=O)Nc3ccc(S(=O)(=O)N(C)Cc4ccccc4)cc3)oc2c1C	.	.	.	1%	-2%	.	.	.	.	.
COc1ccc(S(=O)(=O)Nc2cc(Sc3ncn[nH]3)c(O)c3ccccc23)cc1	.	?	9.5µM*	?	6.3µM*	-7%	?	24µM*	-14%	?
COc1ccccc1C1c2c(ncn(-c3ccccc3)c2=N)Oc2ccc3ccccc3c21 (configuration not stated)	.	.	.	.	.	.	11*	.	.	.
CCc1ccc2nc3nc(C)cc(C)c3c(N)c2c1	.	?	22%[57.1 µM]	136%	?	16%	?	.	.	.
OC1OC[C@@H](O)[C@@H](O)[C@@H]1O (some centres not stated)	.	10%	.	-1%	.	-19%	.	.	.	.
CCc1ccc(C(=O)c2cn(CC(=O)Nc3cc(OC)ccc3OC)c3ccc(C)cc3c2=O)cc1	.	.	.	-4%	14%	.	.	.	.	.
CC(C)c1ccc(N2C(=O)/C(=C/N(C)C)SC2=S)cc1	-27	28µM*	20µM*	35%	32µM*	32µM*	30*	12µM*	-20%	14µM*
CCCN(CCC)CCCNC(=O)c1cc2c(-c3ccc(OC)c(OC)c3)nn(C)c2s1	-1	-27%	-6%[11.6 µM]	-8%	28µM*	.	27*	19µM*	-30%	?
CC1=NN(c2cccc(C(=O)O)c2)C(=O)/C1=C\C=C\c1ccco1	-80*	2%	4.7µM*	18%	22µM*	0%	24*	1.5µM*	-21%	0.96µM*
CC(=O)Nc1ccc(NC(=O)COC(=O)c2ccc([N+](=O)[O-])o2)cc1	-2	-39%	1%[11.6 µM]	.	20µM*	.	15*	.	.	.
COc1cccc2nc3c(C(=O)NCCN(C)C)cccc3cc12	-23	.	13%[11.6 µM]	.	13µM*	.	30*	.	.	.
Cc1cc(N=Nc2c(O)c3ccccc3[nH]c2=O)ccc1N=Nc1ccc(C(=O)N(C)C)cc1	-20	-7%	1%	-6%	7%	i	.	.	.	.
O=C(COC(=O)c1ccc([N+](=O)[O-])o1)NCCCc1ccccc1	-7	-30%	22%	.	?	.	19*	.	.	.
O=C(COC(=O)c1ccc([N+](=O)[O-])o1)Nc1cccc(S(=O)(=O)N2CCCCC2)c1	-11	-9%	4%[11.6 µM]	-2%	?	i	30*	.	.	.
CC(C)(C)n1ncc2c(=O)n(Cc3cc(F)c(F)cc3Cl)cnc21	.	?	.	.	-16%	.	.	.	.	.
C[C@@H]1O[C@@H](Oc2c(-c3cc(O)c(O)c(O)c3)oc3cc(O)cc(O)c3c2=O)[C@H](O)[C@H](O)[C@H]1O	?	?	-15%	-2%	2.2µM*	28µM*!	3*	.	.	.
O=C(NCCc1ccccc1)C(c1ccncc1)N(C(=O)c1csnn1)C1CC1 (configuration not stated)	.	0%	7%	2%	-5%	-1%	.	.	.	.
CC(C)(C)OC(=O)CN1C(=O)NC(Cc2c[nH]c3ccccc23)C1=O (configuration not stated)	1	4%	-3%	-2%	1%	.	.	.	.	.
Cc1cc(=O)c2c(o1)C(=O)c1occc1C2=O	?	.	25µM*	.	50µM*	.	?	24µM*	-24%	?
Cc1cccc(N2CCN(C(c3ccccc3)c3nnc(-c4ccccc4F)o3)CC2)c1C (configuration not stated)	.	.	.	-9%	-6%	.	.	.	.	.
COc1ccc(/C=N\NC(=O)c2cc(O)c(O)c(O)c2)cc1COc1ccc(C(=O)OCC(C)C)cc1	-72*	-33%	-6%[11.6 µM]	-18%	?	.	34*	.	.	.
CCN1/C(=C/c2ccc3cc(C)ccc3[n+]2C)Sc2ccc3sccc3c21	-24	3%	89µM*	2%	?	-7%	.	0.34µM*	0.22µM*	0.68µM*
SMILES	PI5P4Ka inh	APE1 inh	WRN helicase inh-1	BLM helicase inh-1	FEN1 inh-1	RECQ1 helicase	FEN1 inh-2	WRN helicase inh-2	TO DNA binding	BLM helicase inh-2
O=C(CSc1nc(NS(=O)(=O)c2ccccc2)cc(=O)[nH]1)Nc1ccccc1C(F)(F)F	4	11%	-10%[57.1 µM]	-1%	1%	.	.	.	.	.
COc1ccc(O)c(C(=O)c2cc(SCC(=O)O)c3nc4sc5c(c4c(=O)n3c2)CCCC5)c1	?	?	25µM*	22µM*	?	i	38*	22µM*	?	5.4µM*
CCCCCCCCCCCC[n+]1ccc(/C=C/c2c[nH]c3ccccc23)c2ccccc21	.	.	.	.	-31%	.	.	.	.	.
O=c1ccc2c(-c3ccccc3)c3ccc(O)cc3oc-2c1	?	?	16µM*	-16%	45µM*	.	34*	.	.	.
COc1ccc(CCNC(=O)COC(=O)c2ccc([N+](=O)[O-])o2)cc1	-9	-24%	-15%	.	?	.	17*	.	.	.
O=C1CN(S(=O)(=O)c2cc(Br)ccc2Br)CCN1	0	-7%	6%	.	-2%	.	.	.	.	.
